According to PubChem BioAssay:
A number with no mark means an inactive call. No rule for the calls is given here.

biological target: Pantothenate synthetase (Mycobacterium tuberculosis (strain ATCC 25618 / H37Rv)) (UniProt P9WIL5); assay: Recombinant Mtb pantothenate synthetase (PanC) inhibitors, coupled enzyme, confirmatory (AID 375); conditions: coupled enzyme assay; at 10 µM, stronger effect = higher value;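 also: 0% = full reaction with vehicle and 100% = no enzyme background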
Sequence (P9WIL5 whole entry, looked up): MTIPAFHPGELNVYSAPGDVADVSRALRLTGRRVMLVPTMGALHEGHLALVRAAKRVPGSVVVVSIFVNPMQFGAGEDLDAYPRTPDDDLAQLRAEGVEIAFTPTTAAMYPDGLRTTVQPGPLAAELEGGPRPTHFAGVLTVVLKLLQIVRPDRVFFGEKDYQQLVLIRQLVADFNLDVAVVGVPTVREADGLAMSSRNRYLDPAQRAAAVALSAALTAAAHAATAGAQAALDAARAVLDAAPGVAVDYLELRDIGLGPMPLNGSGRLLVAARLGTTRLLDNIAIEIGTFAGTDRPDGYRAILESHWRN

Row | SMILES | inhibition [%]
1 | O=C(c1cnccn1)N(c1ccccc1)C1(C(=O)NC2CCCC2)CCCCC1 | 0
2 | CCC(=O)N1CCN(CCN=CC2=C(O)CC(C)(C)CC2=O)CC1 | 0
3 | CC1CCCC(C)N1CCNC(=O)C1CCN(S(=O)(=O)N2CCCCC2)CC1 (centres undefined) | 3
4 | CCCn1c(SCC(=O)NCc2ccco2)nc2c1c(=O)n(C)c(=O)n2C | 11
5 | Cc1ccccc1-n1c(SCc2c(C)noc2C)nnc1-c1ccncc1 | 0
6 | COC(=O)c1ccccc1NC(=O)Nc1cccs1 | 7
7 | COc1cc(S(=O)(=O)N(C)C)ccc1F | 1
8 | COc1cc2c(cc1OC)C(C)N(C(=O)c1cc3n(n1)C(C(F)(F)F)CC(c1ccco1)N3)CC2 (centres undefined) | 6
9 | CCOc1ccc2nc(N3CCC(C(=O)N4CCN(C5CCCCC5)CC4)CC3)sc2c1 | 0
10 | CCC(=O)Oc1ccc(C(CC)C(CC)c2ccc(OC(=O)CC)cc2)cc1 (centres undefined) | 0
11 | CCOc1ccc(C(=O)N(CN2CCCC2=O)c2ccc(C)cc2)cc1 | 0
12 | Cc1c(NC(=O)c2nn(C)c(=O)c3ccccc23)c(=O)n(-c2ccccc2)n1C | 0
13 | CCN(CC)C(=O)COC(=O)c1ccc(O)cc1 | 0
14 | CC1(C)CC(=O)C(CC(=O)NC(=O)NCc2ccccc2)=C(O)C1 | 0
15 | COC(=O)c1cccc(NC(=O)CN2CCN(Cc3ccccc3)CC2)c1 | 2
16 | C=C(C)c1cccc(C(C)(C)NC(=O)Nc2ncccn2)c1 | 0
17 | FC(F)(F)c1nnc2sc(-c3cccs3)nn12 | 4
18 | Cc1ccccc1NS(=O)(=O)c1ccc(NC(=O)c2ccco2)cc1 | 0
19 | COc1cccc(Cn2c(Oc3ccccc3)nc3c2c(=O)n(C)c(=O)n3C)c1 | 0
20 | Cn1c(=O)[nH]c(=O)c2c1nc(Br)n2CCCSc1nc2ccccc2o1 | 0

Row | SMILES | inhibition [%]
21 | Cc1[nH]nc(-c2ccc(O)c(C)c2O)c1-c1cnn(-c2ccccc2)c1 | 0
22 | O=C(c1ccc(COc2c(F)c(F)c(F)c(F)c2F)o1)N1CCOCC1 | 4
23 | COC(=O)c1ccc(CNC(=O)COc2ccccc2Br)o1 | 5
24 | CC(C)(Oc1ccc(Cl)cc1)C(=O)NC1CCSC1=O (centres undefined) | 0
25 | C=C(C)CSc1nnc2[nH]c(=O)cc(N)n12 | 0
26 | COc1ccccc1-c1cc(C(=O)NCCCn2ccnc2)no1 | 0
27 | Cc1cc2ccccn2c1C(=O)c1ccncc1 | 5
28 | C/C(=C\c1ccco1)C1C(C#N)=C(N)OC2=C1C(=O)CC(C)(C)C2 (centres undefined) | 12
29 | O=C(c1nc2n(n1)C(c1ccc(Cl)cc1)C=C(c1ccccc1)N2)N1CCOCC1 (centres undefined) | 0
30 | CC1Cc2ccccc2N1S(=O)(=O)c1cccc(C(=O)OCC(=O)NC2CCS(=O)(=O)C2)c1 (centres undefined) | 0
31 | CCCNC(=O)NC(C(=O)OC)C12CC3CC(CC(C3)C1)C2 (centres undefined) | 3
32 | CN1C(=O)CC(N2CCC(C(N)=O)(N3CCCCC3)CC2)C1=O (centres undefined) | 0
33 | Cc1cc(C)n(C(=O)CCCCCC(=O)n2nc(C)cc2C)n1 | 6
34 | Cc1cc(C)nc(SCCS(=O)Cc2ccc(Cl)cc2)n1 (centres undefined) | 0
35 | Cn1cc(-c2nc3ccccc3[nH]2)c2ccccc21 | 4
36 | O=C(CCCN1CCC(O)(c2ccc(Cl)cc2)CC1)c1ccc(F)cc1 | 0
37 | COc1ccc(S(=O)(=O)C(C#N)c2nc3ccccc3nc2N2CCCC(C)C2)cc1 (centres undefined) | 0
38 | Cc1ccc(-c2cc(C(=O)O)n[nH]2)o1 | 0
39 | O=C(c1ccc(-c2ccccc2)cc1)N1CCC(C(=O)N2CCCC2)CC1 | 0
